12-hLO inh – blocks human 12-lipoxygenase activity. P18054. purified 12-hLO, xylenol orange hydroperoxide absorbance. Potency, µM (top dose mostly 57.1 µM), hits mostly inhibitors. 0.12% of 150,000 active. AID 1452; active means well fitted curve in the direction sought with a large enough effect; inconclusive means small, poorly fitted or top-dose-only effect, or another doubt; inactive means no such curve, though single readings can be large; an effect the other way counts as inactive or inconclusive; further: nearly all actives have a fitted effect of over 55% in size
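Purified human 12hLO (150 nM final) was preincubated with compounds for 15 min at room temperature in 25 mM Hepes pH 7.0, 0.01% Triton X-100, then reacted with 40 uM arachidonic acid for 30 min. Hydroperoxide was detected with ferrous iron/xylenol orange.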
IMPase cell inh – cell-permeable inhibitors of inositol monophosphatase (IMPase). P97697. CHO-M1 cells, IP1 accumulation, HTRF TR-FRET ratio. inhibition (IP1 accumulation), % at 46.1 µM. 120,000 tested, under 10 active. AID 901; active means well fitted curve in the direction sought with a large enough effect in the signal ratio, not every such curve was filed as active; inconclusive means small, poorly fitted or top-dose-only effect, or a change in a side signal; inactive means no such curve, though single readings can be large or run the other way; the % refers to the signal ratio;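 further: cells stimulated with carbachol in lithium chloride buffer; higher means more IMPase inhibition seen as more IP1 and lower FRET ratio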
Target sequence (P97697 whole entry, looked up): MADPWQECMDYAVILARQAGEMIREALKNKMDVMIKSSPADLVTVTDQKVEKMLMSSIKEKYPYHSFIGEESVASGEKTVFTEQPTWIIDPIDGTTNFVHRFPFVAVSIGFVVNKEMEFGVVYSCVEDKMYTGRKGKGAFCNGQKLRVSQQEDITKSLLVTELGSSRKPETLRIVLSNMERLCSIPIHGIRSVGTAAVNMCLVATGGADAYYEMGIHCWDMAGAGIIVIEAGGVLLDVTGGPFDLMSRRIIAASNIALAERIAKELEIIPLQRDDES
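Seeded CHO-M1 cells were dosed with compound at up to 46 uM, stimulated with carbachol for 30 min, then lysed in IP-One detection reagents. Higher IP1 lowers the TR-FRET signal.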
PNC inhibitor – perinucleolar compartment assembly inhibition; 3.1% of 140,000 active; PC3M PTB-GFP, PNC prevalence imaging, 16 h; active compounds read low; activity change (PNC), negative = inhibition, % at 10 µM;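 active means readout at or below -70, meaning at least 70% loss of cells showing the perinucleolar compartment, a nuclear body marking cancer cells; inconclusive means readout between -30 and a set limit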
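Read-out is percentage of cells bearing a perinucleolar compartment, from automated 20x imaging of fixed, Hoechst-stained PC3M PTB-GFP cells. Cells were seeded 4 h, then exposed 16 h to compound (23 nl of library stock) in duplicate plates.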
ALDH1A1 block – ALDH1A1 (human) enzyme inhibition | Purified ALDH1A1, NADH fluorescence, propionaldehyde substrate | Potency, µM (titrated, usually from 75.3 µM), most hits filed as inhibitors | 7.3% of 220,000 active | AID 1030
HPGD block – blocks human HPGD enzyme activity | P15428 | purified HPGD, NADH fluorescence kinetic, PGE2 substrate | Potency, µM, usual class: inhibitors | 4.3% of 150,000 active | AID 894
Target sequence (P15428 whole entry, looked up): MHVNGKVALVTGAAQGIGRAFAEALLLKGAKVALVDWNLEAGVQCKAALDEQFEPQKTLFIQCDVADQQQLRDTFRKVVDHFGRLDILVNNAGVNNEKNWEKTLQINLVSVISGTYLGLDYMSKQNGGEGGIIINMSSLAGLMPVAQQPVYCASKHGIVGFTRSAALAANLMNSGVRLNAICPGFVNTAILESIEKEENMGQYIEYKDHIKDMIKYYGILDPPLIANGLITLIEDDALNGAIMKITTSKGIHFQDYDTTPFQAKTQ
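NADH formation kinetics: reaction with 30 uM PGE2 and 1 mM NAD+ (final), 20 nM enzyme, Tris-HCl pH 8 with Tween 20, after 15 min compound preincubation at room temperature. Fluorescence change, last versus first of five reads.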
IMPase Li cell – IMPase inhibition in cells with lithium potentiation. 0.35% of 210,000 active. AID 1457. Potency, µM (highest dose often 59.4 µM), hits mostly inhibitors. CHO-M1 cells, IP1 TR-FRET (IP-One), carbachol + lithium; active means well fitted curve in the direction sought with a large enough effect; inconclusive means small, poorly fitted or top-dose-only effect, or another doubt; inactive means no such curve, though single readings can be large; an effect the other way counts as inactive or inconclusive;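 further: IP1 builds up when IMPase is blocked and the TR-FRET signal falls; nearly all actives have a fitted effect of over 50% in size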
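Steps: plate 2000 CHO-M1 cells per well and culture 16–30 h; add compound and lithium; incubate 30 min, 37C; add d2-IP1 tracer and Eu cryptate anti-IP1 antibody in lysis buffer; read after 10 min at room temperature.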
A number is an active result; n = inactive; u = inconclusive; x = no result given; [ ] = dose if it differs, or a comment. An excerpt weighted towards active compounds, which were near 11% of everything screened. Unless noted, the call rests on the fitted dose curve; in most records, active means well fitted inhibition curve with a large enough effect (not every such curve was filed as active); inconclusive means small, poorly fitted or top-dose-only effect, or another doubt; inactive means no such curve, though single readings can be large or run the other way.

SMILES	12-hLO inh	IMPase cell inh	PNC inhibitor	ALDH1A1 block	HPGD block	IMPase Li cell
COc1ccc(CNC(=O)c2ccccc2[N+](=O)[O-])cc1	n	n	n	n	11µM	n
N=C(N)SCc1cccc(-c2nc3ccccc3c(=O)o2)c1	n[11.4 µM]	x	x	n[13.5 µM]	n	n
CN(C(=O)CCNC(=O)Cn1cnc2ccccc2c1=O)c1ccccc1F	x	n	x	x	x	x
CC(=O)c1c(C)oc2ccc(N(C(=O)Oc3ccccc3)S(=O)(=O)c3ccc(C(C)(C)C)cc3)cc12	x	n	x	x	x	x
CCCCCC(=O)/C=C/[C@@H]1[C@@H](C/C=C\CCCC(=O)O)[C@@H](O)C[C@H]1O	n	x	x	n	n	n
COc1ccccc1NS(=O)(=O)c1cccc(NC(=O)c2sc3ccccc3c2Cl)c1	x	x	x	n	x	n
Cc1ccc(CNC(=O)[C@H](C)[C@@H]2C[C@@]2(C)[C@@H](NC(=O)OCc2ccccc2)c2ccccc2)c(F)c1F	n	x	x	n	n	n
CCc1nnc(N/N=C/c2ccc(N3CCC(C)CC3)c([N+](=O)[O-])c2)n1N	n	n	n	22µM	n	n
COc1cccc(CS(=O)(=O)c2ccccc2)c1	x	x	x	n	n	n
Cc1cc2ccccn2c1C(=O)c1ccc([N+](=O)[O-])o1	x	x	x	u	x	n
COc1ccc(C2=CSC3=C(C(=O)c4cccc(S(=O)(=O)N(C)C)c4)CCN23)cc1	n	n	u	2µM	n	n
COc1ccc(S(=O)(=O)N2CCC(C(=O)N3CCCCC3)CC2)cc1Cl	n	n	n	n	15.8µM	n
Cc1nn(-c2ccccc2)c2sc(C(=O)N3CCc4ccccc4C3)cc12	n	n	n	u	u	n
Nc1cc(-c2ccccc2)nn1S(=O)(=O)c1ccc(Br)cc1	u	n	n	16µM	n	n
O=C(CSc1nnc2c(n1)[nH]c1ccccc12)Nc1ccc(N2CCOCC2)cc1	x	x	x	22.4µM	x	x
NC(=S)NNc1cccc2cccnc12	x	x	x	3.5µM	x	n
O=C(CCn1c(=O)oc2ccccc21)NCc1ccc2c(c1)OCO2	n	n	n	16µM	n	n
O=C(Cc1coc2cc3c(cc12)CCC3)NC1CCCCCCC1	n	n	n	n	14µM	n
CCOCC(=O)Nc1ccc2c(c1)OCCO2	n	n	u	u	14µM	n
Cc1ccccc1C(=O)NNC(=O)C(=O)N1CCCCC1	n	x	n	n	n	n
Cc1cc(O)c(C(=O)c2ccccc2C(=O)O)cc1C	n	n	n	18µM	n	n
OC(c1ccccc1)c1nc2ccccc2s1 (centres undefined)	n	n	n	n	15.8µM	n
CN(c1ccc(C(=O)Nc2nccs2)cc1)S(=O)(=O)c1ccccc1	n	n	n	n	8.91µM	n
CCCn1c(/N=C/c2ccc3c(c2)OCO3)nc2ccccc21	n	n	n	14µM	n	n
Cc1ccc(C)c(S(=O)(=O)NCc2ccc(C(=O)N3CCCCCC3)cc2)c1	n	x	u	n	7.1µM	n
SMILES	12-hLO inh	IMPase cell inh	PNC inhibitor	ALDH1A1 block	HPGD block	IMPase Li cell
COc1ccc(/C=C/C(=O)c2ccc(C)c([N+](=O)[O-])c2)cc1O	n	n	n	22.4µM	22.4µM	n
CCCCOc1ccc(C(=O)Nc2ccncc2)cc1	n	n	-118	n	n	n
Cc1cc(C)nc(SCc2ccc(C(=O)NN=C3CCCC3)cc2)n1	x	x	x	2.82µM	x	n
CCOc1ccc2nc3sc(C(=O)N4CCN(C)CC4)c(N)c3cc2c1	n	n	n	n	14µM	n
O=C(Cc1coc2ccc3ccccc3c12)N1CCCC1	n	n	n	u	12.6µM	n
COC(=O)C/C=C/[C@@H](C)[C@@H](/C=N/O[C@@H](C)c1cn([C@H](CO)Cc2ccccc2)nn1)NS(=O)(=O)c1ccc(C)cc1	n	x	n	18µM	n	n
Cc1cc(C)c(S(C)(=O)=O)c(Oc2ccc(C(C)(C)C)cc2)n1	n	n	n	16µM	n	n
COc1ccccc1CN1CCNC(=O)C1CC(=O)NCCCn1cccn1 (centres undefined)	x	x	x	25.1µM	x	n
COc1cccc(/C=C/C(=O)OCC(=O)NCC2CCCO2)c1 (centres undefined)	n	x	n	u	u	n
O=C(CN1CCCCCCC1)N/N=C/c1ccccc1F	n	x	u	u	31.6µM	n
CC(C)(C)C(=O)COc1ccccc1[N+](=O)[O-]	x	x	x	20µM	x	n
CCc1ccc2[nH]c(=O)c(C(c3nnnn3CCOC)N3CCN(c4ccccc4)CC3)cc2c1 (centres undefined)	n	n	n	11µM	n	n
COc1ccc(C(=O)N2CCC[C@@]3(CCN(Cc4ccccc4OC)C3)C2)cc1	n	x	x	n	n	n
O=[N+]([O-])c1cccc(C(=S)N2CCN(c3ccc(F)cc3)CC2)c1	x	x	x	22µM	x	n
CCOC(=O)c1sc2nc3n(c(=O)c2c1C)CCC3	n	x	n	n	n	n
CN1C(=O)C(=C2CCCCCC2)SC1=S	n	n	n	u	n	n
N#C/C(=C\c1cccc(NC(=O)c2ccccc2Cl)c1)C(=O)NCCc1ccccc1	n	n	n	25µM	u	n
Clc1ccccc1CNCC1CCC(CNCc2ccccc2Cl)CC1 (centres undefined)	n	n	x	n	n	n
Cn1cc(/C=N/n2cnc3scc(-c4ccccc4)c3c2=O)c2ccccc21	n	n	-113	u	n	n
CC(C)CO/N=C1/[C@H]2O[C@@H]2[C@@H](O)[C@H]2[C@H]1CCn1c(=O)n(C)c(=O)n12	x	x	x	n[13.5 µM]	x	x
CC(C)C[C@@H]1NC(=O)[C@H](Cc2ccc(O)cc2)NC(=O)[C@H](CCC(N)=O)NC(=O)c2cc([N+](=O)[O-])cc(I)c2NCC[C@@H](C(N)=O)NC1=O	n	x	u	3.98µM	n	n
CC(NC(=O)CSC(=S)N(C)C)C12CC3CC(CC(C3)C1)C2 (centres undefined)	n	n	n	13µM	x	x
C=CC1=C(C)C2=NC1=CC1=NC(=CC3=NC(=CC4=NC(=C2)C(C)=C4CCC(=O)O)C(CCC(=O)O)=C3C)C(C=C)=C1C.[Zn]	u	n	x	u	u	n
Cc1cccc(Nc2nc3c(S(=O)(=O)c4ccccc4)nnn3c3ccccc23)c1	n	x	-90	u	u	u
CCOc1ccc(Nc2n[nH]c(=S)s2)cc1	n	n	n	1.26µM	x	x
SMILES	12-hLO inh	IMPase cell inh	PNC inhibitor	ALDH1A1 block	HPGD block	IMPase Li cell
COc1ccc(Br)cc1CN(C)C(C)C(=O)Nc1cccc(C(C)=O)c1 (centres undefined)	x	x	x	10µM	x	n
O=C(Nc1ccc(F)cc1)C(c1ccccc1)N1CCN(S(=O)(=O)c2ccccc2)CC1 (centres undefined)	n	n	n	10µM	n	n
Cc1ccc(S(=O)(=O)/N=C/N(C)C)cc1	n	x	n	n	n	n
C=CCNC(=O)N1CCc2nc(COc3ccccc3)c3c(c2C1)CO[C@@H](C)C3	n[11.4 µM]	x	x	n[13.5 µM]	n	n
CC[C@]1(O)C[C@@H]2CN(CCc3c([nH]c4ccccc34)[C@](C(=O)OC)(c3cc4c(cc3OC)N(C=O)[C@H]3[C@@](O)(C(=O)OC)[C@H](C(=O)OC)[C@@]5(CC)C=CCN6CC[C@]43[C@H]65)C2)C1	n	n	x	n	n	n
CCn1ncc([C@@H]2C[C@H]3CN(Cc4cccc(Cl)c4)C(=O)[C@]34CCCN24)c1C	x	x	x	n	x	n
CS(=O)(=O)Nc1cccc(-c2nc(NCc3cccnc3)c3ccccc3n2)c1	n	x	x	n	n	n

Screening results deposited in PubChem by National Center for Advancing Translational Sciences (NCATS).
